PNC inhibitor – inhibitors of perinucleolar compartment assembly | AID 2417 | 140,000 compounds, 3.1% hits | activity change (PNC), negative = inhibition, % at 10 µM | PC3M PTB-GFP, PNC prevalence imaging, 16 h; active compounds read low;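 active = readout at or below -70, meaning at least 70% loss of cells showing the perinucleolar compartment, a nuclear body marking cancer cells; inconclusive = readout between -30 and a set limit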;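 also: plate controls were DMSO wells for no effect and camptothecin positive control wells for full effect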
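Compounds are pinned in duplicate onto adhered PC3M cells stably expressing GFP-tagged PTB and incubated 16 h at 37 C. Cells are then fixed, nuclei stained with Hoechst, and PNC-positive cells counted.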
ALOX15B inhib – blocks human 15-lipoxygenase 2 activity; 110,000 compounds, 0.56% hits; purified 15hLO-2, xylenol orange hydroperoxide absorbance; Potency, µM (highest dose often 57.1 µM), for the others: top-dose activity change, negative = inhibition, actives largely listed as inhibitors; also: potency is read from the fitted curve at half-maximal effect; nearly all actives have a fitted effect of over 60% in size
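Screening format was qHTS against 50 nM purified 15hLO-2 in Hepes pH 7.5 with detergent. Activity follows hydroperoxide formation from 45 uM arachidonic acid, measured as 573:405 nm absorbance ratio of the ferric-xylenol orange complex.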
IMPase Li inh – IMPase inhibition in cells with lithium potentiation; 210,000 compounds, 0.35% hits; Potency, µM (series often up to 59.4 µM), for the others: top-dose activity, negative = IMPase inhibition, actives largely listed as inhibitors; CHO-M1 cells, IP1 TR-FRET (IP-One), carbachol + lithium;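 also: IP1 builds up when IMPase is blocked and the TR-FRET signal falls; potency is read from the fitted curve at half-maximal effect; plate controls were basal vehicle for no effect and high inhibitor control for full effect; nearly all actives have a fitted effect of over 50% in size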
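Lithium-sensitised IP1 accumulation assay; M1-expressing CHO cells treated 30 min at 37C with compound. Competitive antibody detection by time-resolved FRET followed a 10 min room-temperature lysis step.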
HPGD inh – blocks human HPGD enzyme activity; P15428; purified HPGD, NADH fluorescence kinetic, PGE2 substrate; Potency, µM, without a hit: at the highest dose activity change, negative = inhibition, usual class: inhibitors; 150,000 compounds, 4.3% hits; active = well fitted inhibition curve with a large enough effect, not every such curve was filed as active; inconclusive = small, poorly fitted or top-dose-only effect, or another doubt; inactive = no such curve, though single readings can be large or run the other way; also: potency is read from the fitted curve at half-maximal effect
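20 nM HPGD preincubated 15 min at room temperature with compound in 50 mM Tris-HCl pH 8, 0.01% Tween 20. Started with 1 mM NAD+ and 30 uM prostaglandin E2; NADH fluorescence (360/450 nm) read 5 times over 30-s intervals, last minus first.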
IMPase cell inh – cell-permeable inhibitors of inositol monophosphatase (IMPase); AID 901; inhibition (IP1 accumulation), % at 46.1 µM; P97697; CHO-M1 cells, IP1 accumulation, HTRF TR-FRET ratio; 120,000 tested, under 10 active; active = well fitted curve in the direction sought with a large enough effect in the signal ratio, not every such curve was filed as active; inconclusive = small, poorly fitted or top-dose-only effect, or a change in a side signal; inactive = no such curve, though single readings can be large or run the other way; the % refers to the signal ratio;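 also: cells stimulated with carbachol in lithium chloride buffer; plate controls were DMSO basal wells for no effect and reference inhibitor wells for full effect; higher means more IMPase inhibition seen as more IP1 and lower FRET ratio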
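Measured: the HTRF emission ratio (665/620 nm) plus the 620 nm donor channel, each fitted to the Hill equation to give AC50. Cells were CHO-M1 given compounds up to 46 uM and a 30 min carbachol stimulation at 37C.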
ALOX12 inhib – 12-hLO (ALOX12) enzyme inhibition; Potency, µM (top dose mostly 57.1 µM), inactives show at the highest dose activity change, negative = inhibition, usual class: inhibitors; P18054; purified 12-hLO, xylenol orange hydroperoxide absorbance; AID 1452; 150,000 compounds, 0.12% hits; also: potency is read from the fitted curve at half-maximal effect; nearly all actives have a fitted effect of over 55% in size
Target sequence (P18054 whole entry, looked up): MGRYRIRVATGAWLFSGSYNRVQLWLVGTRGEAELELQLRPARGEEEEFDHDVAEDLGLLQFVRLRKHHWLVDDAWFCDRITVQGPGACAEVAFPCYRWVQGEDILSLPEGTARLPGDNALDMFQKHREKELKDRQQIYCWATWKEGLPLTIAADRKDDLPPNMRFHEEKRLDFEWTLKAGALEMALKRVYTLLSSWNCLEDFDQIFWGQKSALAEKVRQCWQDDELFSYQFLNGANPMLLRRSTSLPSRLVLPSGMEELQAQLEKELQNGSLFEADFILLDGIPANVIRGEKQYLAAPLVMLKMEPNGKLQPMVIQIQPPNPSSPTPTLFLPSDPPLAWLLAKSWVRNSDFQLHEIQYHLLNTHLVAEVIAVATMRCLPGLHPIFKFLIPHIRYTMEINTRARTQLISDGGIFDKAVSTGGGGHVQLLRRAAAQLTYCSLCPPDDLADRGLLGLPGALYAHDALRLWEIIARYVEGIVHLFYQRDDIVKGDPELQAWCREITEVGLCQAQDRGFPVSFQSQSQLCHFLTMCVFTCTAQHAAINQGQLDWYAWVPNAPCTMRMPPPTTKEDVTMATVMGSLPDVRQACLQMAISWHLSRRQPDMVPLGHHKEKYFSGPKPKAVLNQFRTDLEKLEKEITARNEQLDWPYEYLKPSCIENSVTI
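Hydroperoxide output read as Fe(III)-xylenol orange absorbance, 573-to-405 nm ratio, after 30 min reaction with 40 uM arachidonic acid. Enzyme: 150 nM purified human 12hLO, 15 min compound preincubation; 25 mM Hepes pH 7.0, room temperature.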
* hit, by the source's call; ? = inconclusive; · = no result given; [ ] = remark or other dose. Shown are actives, neighbours in structure and some others; about 5.3% of the full set was active somewhere. Unless noted, calls follow the shape of the dose curve; as a rule, active = well fitted curve in the direction sought with a large enough effect; inconclusive = small, poorly fitted or top-dose-only effect, or another doubt; inactive = no such curve, though single readings can be large; an effect the other way counts as inactive or inconclusive. Unless noted, % is scaled to controls: 0 for no effect and ±100 for the full control effect.

SMILES | PNC inhibitor | ALOX15B inhib | IMPase Li inh | HPGD inh | IMPase cell inh | ALOX12 inhib
S=c1[nH]nc(-c2ccc(Br)cc2)n1Cc1ccco1 | ? | 2%[11.4 µM] | 33%[38.3 µM] | 25µM* | -8[1.84 µM] | -8%
COC(=O)c1ccc(-n2nnnc2SC)cc1 | 1 | -1% | -6%[38.3 µM] | 13µM* | -5 | -2%
CCCOc1ccc(C(=O)N2CCCC2C(=O)O)cc1 (stereo not drawn) | 36 | 3% | 12%[38.3 µM] | -7% | 5 | 1%
C[C@H](N)c1nnc(SCc2c(Cl)cccc2Cl)o1 | 3 | 1% | 19%[38.3 µM] | 32µM* | -1 | 0%
C=CCc1cc(Cl)ccc1OCCN1CC(C)OC(C)C1 (stereo not drawn) | · | · | 0% | · | · | ·
Cc1ccc(S(=O)(=O)C(C)C(=O)c2ccc3c(c2)OCCO3)cc1 (stereo not drawn) | -12 | 2% | 1%[38.3 µM] | ? | -12 | 4%
N#Cc1nc(COc2ccccc2F)oc1NCc1ccc(F)cc1 | 8 | -8% | 22%[38.3 µM] | 20µM* | 22 | -8%
COc1ccccc1-n1c(SCC(=O)N2CCCCC2)nc2cccnc21 | 22 | 2% | -8%[38.3 µM] | ? | -1 | 1%
C/C(=C\C(=O)c1ccccc1)Nc1ccc(O)cc1 | -25 | -14% | 25%[38.3 µM] | -8% | 8 | -19%
CC(C)N(Cc1nc(-c2ccc(Cl)cc2)no1)C(=O)CN(C)S(=O)(=O)c1ccc(Cl)cc1 | ? | 9% | 29%[38.3 µM] | -11% | -2 | -12%
O=C(COC(=O)C1CC(=O)N(Cc2ccco2)C1)c1ccc(OC(=O)c2ccccc2)cc1 (stereo not drawn) | -3 | · | 3% | 28µM* | 9 | 3%
Cn1cccc1C(=O)OCC(=O)c1cc2ccccc2o1 | 3 | ? | -6%[38.3 µM] | 28µM* | -7 | -14%
O=C(CN1C(=O)C2C3C=CC(C3)C2C1=O)OCC(=O)c1ccccc1 (stereo not drawn) | 5 | · | -8% | 25µM* | · | -3%
Cn1cc(CNC(=O)c2cc(-c3ccccc3)nc3ccc(Br)cc23)cn1 | 11 | · | 11µM* | -17% | · | -1%
O=C(Nc1ccon1)c1cc2c(s1)CCCC2 | -24 | -6% | 11% | 28µM* | -3 | -4%
CCN1CCN(C(=O)Nc2cc(Cl)ccc2OC)CC1 | · | · | 3% | · | · | ·
Cc1noc(C)c1COc1ccc(C(=O)OCC(=O)NCc2ccccc2Cl)cc1 | 33 | · | -1% | -13% | · | -2%
O=C(O)C(Cc1ccccc1)N1C(=O)/C(=C/c2cccc3ccccc23)SC1=S (stereo not drawn) | 45 | 20µM* | 18% | 14µM* | 5 | -4%
C=CCNC(=O)c1onc(CSc2ccc(C(C)C)cc2)c1C(=O)O | 80 | -9% | 6%[38.3 µM] | 14µM* | 2 | 3%
O=C(c1ccccc1)c1ccc(OCCn2cnc3ccccc3c2=O)cc1 | ? | -3% | -15%[38.3 µM] | 4.5µM* | 19 | -5%
Cc1onc(-c2c(F)cccc2Cl)c1C(=O)Nc1ccc(S(=O)(=O)Nc2ncccn2)cc1 | -123* | -2% | 1%[38.3 µM] | -11% | 1 | 0%
CCOCCCNC(=S)Nc1ccc2nc3n(c(=O)c2c1)CCCCC3 | · | · | 5% | · | · | ·
O=C(CNC(=S)NC(=O)c1ccc(Cl)cc1)c1ccccc1 | -5 | · | 10µM* | -5% | · | -9%
O=C(c1ccc(Cl)cc1)c1c[nH]c(C(=O)NNc2ccccc2)c1 | · | · | 2% | · | · | ·
O=S(=O)(NCC1CCCO1)c1cnc(Cl)c(Br)c1 (stereo not drawn) | ? | · | -4% | -10% | · | 3%
SMILES | PNC inhibitor | ALOX15B inhib | IMPase Li inh | HPGD inh | IMPase cell inh | ALOX12 inhib
O=C(NCCOc1ccccc1F)c1cc(F)c(F)cc1Cl | ? | · | ? | 22µM* | · | 1%
CC(C)n1c(=S)[nH]c2c1c(=O)[nH]c(=O)n2C | 16 | 13µM* | 2%[38.3 µM] | 8.9µM* | 3 | ?
Cc1nn(C(C)(C)C)c(N)c1-c1ccccc1 | 95 | · | -3% | 28µM* | · | -1%
CCOC(=O)c1c(C)[nH]sc1=S | 35 | ? | 14µM* | ? | ? | 1%
C#CC[N+](C)(C)CCCCCCCCCC | ? | · | 22% | -10% | 16 | -1%
CC(=O)N1[C@H](Cc2ccccc2)C=C[C@]1(C)C(=O)O | · | -3% | -7% | -13% | · | 0%
Cc1n[nH]c(=S)n1-c1ccc(Cl)cc1 | · | · | 10% | · | · | ·
CCOc1ncccc1C(=O)Nc1ccccc1C(=O)NCc1ccc2c(c1)OCO2 | -26 | -2% | ? | -22% | ? | -6%
CC(=O)N1CCN(Cc2nc3cc(NC(=O)c4ccc(F)cc4)ccc3n2C)CC1 | · | · | 6% | · | · | ·
COc1ccc2cc(C(=O)COC(=O)COc3ccc4c(C)cc(=O)oc4c3)ccc2c1 | 70 | · | ? | ? | · | 1%
COc1cccc(Cn2c(=O)c(-c3cc(F)cc(F)c3)nc3cncnc32)c1 | · | 0% | 15% | · | · | ·
Cn1cc([N+](=O)[O-])c(C(=O)Nc2cc(Oc3ccccc3)cc([N+](=O)[O-])c2)n1 | -125* | · | -5% | -24% | · | -2%
CCCNS(=O)(=O)c1ccc(OCC(=O)N2CCOCC2)cc1 | -100* | · | -1% | -8% | 3 | 8%
COC1C=CO[C@@]2(C)Oc3c(C)c(O)c4c(O)c(c(C=NN5CCN(C)CC5)c(O)c4c3C2=O)NC(=O)/C(C)=C\C=CC(C)C(O)[C@@H](C)C(O)C(C)[C@H](OC(C)=O)C1C (stereo partly drawn) | · | 20µM* | 11% | -13% | · | -26%
O=P(O)(CCc1ccccc1)CN1CCCCC1 | -82* | 0% | 16%[38.3 µM] | -11% | -1 | -3%
Cc1ccc(C)c(NC(=S)NNC(=O)c2csc(C(C)C)c2)c1 | -119* | · | 2% | -10% | 3 | -22%
Cc1sc2ncnc(SCC(=O)N(C)C3CCS(=O)(=O)C3)c2c1C (stereo not drawn) | · | · | 6% | · | · | ·
CCCCNC(C(=O)Nc1ccc([N+](=O)[O-])cc1Br)c1ccccc1 (stereo not drawn) | -118* | · | -2% | -9% | · | -8%
CCCN1CC23C=CC(O2)C(C(=O)O)C3C1=O (stereo not drawn) | -4 | -3% | 10%[38.3 µM] | -10% | -10 | 1%
CN(C)S(=O)(=O)Nc1ccc2c(c1)Cc1ccccc1-2 | -12 | -1% | 20%[38.3 µM] | 14µM* | 3 | 0%
O=S(=O)(NCc1cn2ccccc2n1)c1cc(F)ccc1F | -100* | · | -5% | -11% | 1 | -1%

Assay outcomes deposited in PubChem by National Center for Advancing Translational Sciences (NCATS).
